{"source": "paper PMC11995724", "about": "“Antibiotic target discovery by integrated phenotypic and activity-based profiling of electrophilic fragments” (Cell chemical biology, 2025)", "note": "In all, about 3,200 compounds went through this assay and about 110 (3.4%) showed an effect of 50% or more. The full list was thinned out, with strong results kept by preference."}
{"tested_on": "T1, V. cholerae SAD30", "T1 construct": "SAD30", "set-up": "species or system S. aureus MSSA476 (TSB) or V. cholerae SAD30 (LB); 384-well bacterial growth screen at 25 uM, OD600 relative to DMSO control", "settings": "relative growth, OD600, LB; 25 µM; inhibitor", "units": {"% of control remaining": "%"}}
{"smiles": "O=C(CCc1ccccc1)NC1CCN(C(=O)CCl)CC1", "note": "[5-L08, N-[1-(2-chloroacetyl)piperidin-4-yl]-3-phenylpropanamide]", "% of control remaining": 100.704}
{"smiles": "C=CC(=O)Nc1ccc(C(N)=O)nc1OC", "note": "[1-E18, 6-methoxy-5-(prop-2-enamido)pyridine-2-carboxamide]", "% of control remaining": 89.6861}
{"smiles": "Cc1ccc(-n2c(C)cc(C(=O)CCl)c2C)cc1C", "note": "[10-B14, 2-chloro-1-[1-(3,4-dimethylphenyl)-2,5-dimethyl-1H-pyrrol-3-yl]ethan-1-one]", "% of control remaining": 97.5648}
{"smiles": "COc1ccc2c(c1)OCCN(C(=O)C(C)Cl)C2", "note": "(centres unmarked) [7-E04, 2-chloro-1-(8-methoxy-2,3,4,5-tetrahydro-1,4-benzoxazepin-4-yl)propan-1-one]", "% of control remaining": 86.04}
{"smiles": "COc1ccc(N2C(=O)C=CC2=O)c(OC)c1", "note": "[10-J15, 1-(2,4-dimethoxyphenyl)-2,5-dihydro-1H-pyrrole-2,5-dione]", "% of control remaining": 26.9628}
{"smiles": "COC(=O)c1cc(C(=O)CCl)c(C)o1", "note": "[10-G13, methyl 4-(2-chloroacetyl)-5-methylfuran-2-carboxylate]", "% of control remaining": 43.6392}
{"smiles": "CCc1ccc(NC(=O)C(C)Cl)cc1", "note": "(centres unmarked) [4-L15, 2-chloro-N-(4-ethylphenyl)propanamide]", "% of control remaining": 96.9592}
{"smiles": "O=C(CCl)COc1ccc(Cl)cc1", "note": "[10-M17, 1-chloro-3-(4-chlorophenoxy)propan-2-one]", "% of control remaining": 11.6891}
{"smiles": "COc1ccc(C(=O)CCl)c(OC)c1", "note": "[10-G18, 2-chloro-1-(2,4-dimethoxyphenyl)ethan-1-one]", "% of control remaining": 111.748}
{"smiles": "C=CC(=O)N1CCC(n2ncc3ccccc32)CC1", "note": "[1-K22, 1-[4-(1H-indazol-1-yl)piperidin-1-yl]prop-2-en-1-one]", "% of control remaining": 95.6652}
{"smiles": "CN(c1ccc(C(=O)CCl)cc1)S(C)(=O)=O", "note": "[10-F19, N-[4-(2-chloroacetyl)phenyl]-N-methylmethanesulfonamide]", "% of control remaining": 14.0269}
{"smiles": "Cc1cc(C(=O)CCl)c(C)c(C)c1C", "note": "[10-I06, 2-chloro-1-(2,3,4,5-tetramethylphenyl)ethan-1-one]", "% of control remaining": 98.9675}
{"smiles": "CC(Cl)C(=O)Nc1ccc(F)c(Cl)c1", "note": "(centres unmarked) [4-A04, 2-chloro-N-(3-chloro-4-fluorophenyl)propanamide]", "% of control remaining": 99.7196}
{"smiles": "Cc1coc(C)c1C(=O)CCl", "note": "[10-M11, 2-chloro-1-(2,4-dimethylfuran-3-yl)ethan-1-one]", "% of control remaining": 109.41}
{"smiles": "Cc1ccc(NC(=O)N2CCSSCC2)c(C)c1", "note": "[10-F11, N-(2,4-dimethylphenyl)-1,2,5-dithiazepane-5-carboxamide]", "% of control remaining": 95.0711}
{"smiles": "Cc1ccccc1NC(=O)C(C#N)=Cc1cc2c(cc1[N+](=O)[O-])OCO2", "note": "[9-P11, 2-cyano-N-(2-methylphenyl)-3-(6-nitro-1,3-dioxaindan-5-yl)prop-2-enamide]", "% of control remaining": 84.5003}
{"smiles": "O=C1CCc2cc(C(=O)CCl)c(F)cc2N1", "note": "[10-O20, 6-(2-chloroacetyl)-7-fluoro-1,2,3,4-tetrahydroquinolin-2-one]", "% of control remaining": 36.6258}
{"smiles": "COc1ccc(CCN2C(=O)C=CC2=O)cc1OC", "note": "[10-H07, 1-[2-(3,4-dimethoxyphenyl)ethyl]-2,5-dihydro-1H-pyrrole-2,5-dione]", "% of control remaining": 98.344}
{"smiles": "C=CC(=O)Nc1cc(CC(C)(C)C)no1", "note": "[1-I19, N-[3-(2,2-dimethylpropyl)-1,2-oxazol-5-yl]prop-2-enamide]", "% of control remaining": 92.9746}
{"smiles": "C=CC(=O)NCc1cn([C@@H]2COC[C@H]2OC)nn1", "note": "[1-J17, N-({1-[(3R,4S)-4-methoxyoxolan-3-yl]-1H-1,2,3-triazol-4-yl}methyl)prop-2-enamide]", "% of control remaining": 85.0523}
{"smiles": "O=C(CCl)Nc1nccc(Cl)n1", "note": "[6-C19, 2-chloro-N-(4-chloropyrimidin-2-yl)acetamide]", "% of control remaining": 88.7288}
{"smiles": "COc1ccccc1CNC(=O)C(C)Cl", "note": "(centres unmarked) [5-M21, 2-chloro-N-[(2-methoxyphenyl)methyl]propanamide]", "% of control remaining": 101.376}
{"smiles": "CC(Cl)C(=O)N1CCCC(n2ccc(C(F)(F)F)n2)C1", "note": "(centres unmarked) [7-A08, 2-chloro-1-{3-[3-(trifluoromethyl)-1H-pyrazol-1-yl]piperidin-1-yl}propan-1-one]", "% of control remaining": 84.3218}
{"smiles": "O=C(CCl)NCCc1cccc2c1Oc1ccccc1O2", "note": "[7-J18, 2-chloro-N-[2-(oxanthren-1-yl)ethyl]acetamide]", "% of control remaining": 77.317}
{"smiles": "COc1ccc(C=C(C#N)C(=O)Nc2ccccc2)cc1", "note": "[8-A05, 2-cyano-3-(4-methoxyphenyl)-N-phenylprop-2-enamide]", "% of control remaining": 91.9782}
{"smiles": "CC(Cl)C(=O)Nc1sccc1C(N)=O", "note": "(centres unmarked) [5-C21, 2-(2-chloropropanamido)thiophene-3-carboxamide]", "% of control remaining": 107.429}
{"smiles": "C=CC(=O)N1CCOCC1c1cc(F)cc(F)c1", "note": "(centres unmarked) [2-O16, 1-[3-(3,5-difluorophenyl)morpholin-4-yl]prop-2-en-1-one]", "% of control remaining": 92.203}
{"smiles": "O=C(CCl)Nc1c(Cl)cccc1C(F)(F)F", "note": "[5-B04, 2-chloro-N-[2-chloro-6-(trifluoromethyl)phenyl]acetamide]", "% of control remaining": 98.0141}
{"smiles": "O=C(CCl)c1ccc2c(c1)-c1ccccc1C2", "note": "[10-H17, 2-chloro-1-(9H-fluoren-3-yl)ethan-1-one]", "% of control remaining": 91.4865}
{"smiles": "Cc1cc(C(=O)CCl)co1", "note": "[10-A13, 2-chloro-1-(5-methylfuran-3-yl)ethan-1-one]", "% of control remaining": 114.397}
{"smiles": "CS(=O)(=O)NCCc1ccc(C(=O)CCl)cc1", "note": "[10-D06, N-{2-[4-(2-chloroacetyl)phenyl]ethyl}methanesulfonamide]", "% of control remaining": 99.5909}
{"smiles": "C=CC(=O)Nc1ccc(S(=O)(=O)N(C)C)c(C)c1", "note": "[2-E06, N-[4-(dimethylsulfamoyl)-3-methylphenyl]prop-2-enamide]", "% of control remaining": 93.4382}
{"smiles": "COc1cc([N+](=O)[O-])ccc1NC(=O)CCl", "note": "[4-O07, 2-chloro-N-(2-methoxy-4-nitrophenyl)acetamide]", "% of control remaining": 100.582}
{"smiles": "N#CC(=Cc1ccc(O)cc1)C(=O)Nc1cc(Cl)ccc1Cl", "note": "[9-F03, 2-cyano-N-(2,5-dichlorophenyl)-3-(4-hydroxyphenyl)prop-2-enamide]", "% of control remaining": 117.947}
{"smiles": "CCn1nc(C)c(C(=O)CCl)n1", "note": "[10-P08, 2-chloro-1-(2-ethyl-5-methyl-2H-1,2,3-triazol-4-yl)ethan-1-one]", "% of control remaining": 40.2104}
{"smiles": "COc1ccc(C(=O)CCl)cc1Cl", "note": "[10-D10, 2-chloro-1-(3-chloro-4-methoxyphenyl)ethan-1-one]", "% of control remaining": 0.9351}
{"smiles": "CCc1cccc(CC)c1NC(=O)CCl", "note": "[4-F10, 2-chloro-N-(2,6-diethylphenyl)acetamide]", "% of control remaining": 103.86}
{"smiles": "C=CC(=O)NCc1ccc(S(=O)(=O)NC2CC2)cc1", "note": "[2-P19, N-{[4-(cyclopropylsulfamoyl)phenyl]methyl}prop-2-enamide]", "% of control remaining": 96.8349}
{"smiles": "COc1ccc(-c2nn(-c3ccccc3)cc2C=C(C#N)C(N)=O)cc1", "note": "[8-L16, 2-cyano-3-[3-(4-methoxyphenyl)-1-phenyl-1H-pyrazol-4-yl]prop-2-enamide]", "% of control remaining": 71.7199}
{"smiles": "O=C(CCl)Nc1cc(Cl)cc(Cl)c1", "note": "[4-K09, 2-chloro-N-(3,5-dichlorophenyl)acetamide]", "% of control remaining": 84.8825}
{"smiles": "O=C(CCl)Nc1cc2c(cc1[N+](=O)[O-])OCCCO2", "note": "[4-O05, 2-chloro-N-(8-nitro-3,4-dihydro-2H-1,5-benzodioxepin-7-yl)acetamide]", "% of control remaining": 108.001}
{"smiles": "O=C1C=CC(=O)N1c1ccccc1F", "note": "[10-D17, 1-(2-fluorophenyl)-2,5-dihydro-1H-pyrrole-2,5-dione]", "% of control remaining": 26.1835}
{"smiles": "COc1ccc(C2=NN(C(=O)CCl)C(c3ccco3)C2)cc1", "note": "(stereo not drawn) [4-N19, 2-chloro-1-[5-(furan-2-yl)-3-(4-methoxyphenyl)-4,5-dihydro-1H-pyrazol-1-yl]ethan-1-one]", "% of control remaining": 106.103}
{"smiles": "N#Cc1ccc2c(c1)CCN2C(=O)CCl", "note": "[5-N09, 1-(2-chloroacetyl)-2,3-dihydro-1H-indole-5-carbonitrile]", "% of control remaining": 93.4748}
{"smiles": "C=CC(=O)N1CCC(C(=O)NC2CCCc3cc(F)ccc32)CC1", "note": "(centres unmarked) [2-K18, N-(6-fluoro-1,2,3,4-tetrahydronaphthalen-1-yl)-1-(prop-2-enoyl)piperidine-4-carboxamide]", "% of control remaining": 78.153}
{"smiles": "N#Cc1ccc(N2C(=O)C=CC2=O)cc1", "note": "[10-B09, 4-(2,5-dioxo-2,5-dihydro-1H-pyrrol-1-yl)benzonitrile]", "% of control remaining": 24.9367}
{"smiles": "Cc1ccc(C=C(C#N)C(=O)NCc2ccco2)o1", "note": "[8-P19, 2-cyano-N-[(furan-2-yl)methyl]-3-(5-methylfuran-2-yl)prop-2-enamide]", "% of control remaining": 80.6934}
